Assay results reported in PubChem BioAssay.
Active and inactive are the calls of the source.

Columns and labels:
[1] = binders of probe aFSTL3 on microarray, primary screen, stem cell growth factor project, biochemical, small-molecule microarray, fluorescence 635/667 (AID 1064); details: higher = more signal;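 note: measures binding of the biotinylated anti-FSTL3 antibody to printed compounds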
[2] = binders from COS7 lysate, DM2A8 probe, primary screen, torsin A project, cell lysate, small-molecule microarray, fluorescence 635/667 (AID 1065); details: higher = more signal, COS7 lysate expressing mutant human TOR1A
[3] = binders of probe aFGF2 on microarray, primary screen, stem cell growth factor project, biochemical, small-molecule microarray, fluorescence 635/667 (AID 1067); details: higher = more signal;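 note: measures binding of biotinylated aFGF2 protein to printed compounds on slides; z-score merges feature fluorescence and signal-to-noise across triplicate slides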
[4] = binders of probe aFGF10 on microarray, primary screen, stem cell growth factor project, biochemical, small-molecule microarray, fluorescence 635/667 (AID 1071); details: higher = more signal;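 note: score merges 667 nm spot intensity and signal to noise from triplicate slides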
[5] = molecular target: Neurogenic locus notch homolog protein 2 (Homo sapiens) (UniProt Q04721); assay: Notch2 binders on small-molecule microarrays, primary screen, biochemical, small-molecule microarray, 635 nm fluorescence, stem cell growth factors (AID 1073); details: Notch2 binding, higher = more signal
[6] = molecular target: Pro-neuregulin-1, membrane-bound isoform (Homo sapiens) (UniProt Q02297); assay: NRG1 binders on small-molecule microarrays, primary screen, psychiatric disease protein project, biochemical, small-molecule microarray, fluorescence 635/667 (AID 1075); details: NRG1 binding, 635 nm fluorescence, higher = more signal;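 note: score combines 667 nm spot fluorescence with signal to noise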
[7] = tested on: Neuregulin-1 EGF-like domain; assay: binders of neuregulin-1 EGF-like domain, primary screen, biochemical, small-molecule microarray, 635 nm fluorescence (AID 1081); details: small-molecule microarray binding, higher = more signal;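 note: binding of the protein to compounds printed on small-molecule microarray slides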
[8] = FRG1 promoter luciferase signal modulators, primary screen, FRG1 inhibition for FSHD, cell-based, C2C12 myotubes, firefly/Renilla luciferase, luminescence (AID 1084); details: higher = more signal, called active from +8 up or from −8 down
[9] = binders of probe aFST on microarray, primary screen, stem cell growth factor project, biochemical, small-molecule microarray, fluorescence 635/667 (AID 1086); details: higher = more signal;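 note: score merges 667 nm fluorescence with signal-to-noise of each printed compound spot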
[10] = binders of probe aHhip on microarray, primary screen, stem cell growth factor project, biochemical, small-molecule microarray, fluorescence 635/667 (AID 1087); details: higher = more signal;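 note: score merges spot fluorescence at 667nm with spot signal to noise ratio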

Pro-neuregulin-1, membrane-bound isoform (Homo sapiens), sequence (Q02297 whole entry, looked up, the tested form may be a part, canonical isoform): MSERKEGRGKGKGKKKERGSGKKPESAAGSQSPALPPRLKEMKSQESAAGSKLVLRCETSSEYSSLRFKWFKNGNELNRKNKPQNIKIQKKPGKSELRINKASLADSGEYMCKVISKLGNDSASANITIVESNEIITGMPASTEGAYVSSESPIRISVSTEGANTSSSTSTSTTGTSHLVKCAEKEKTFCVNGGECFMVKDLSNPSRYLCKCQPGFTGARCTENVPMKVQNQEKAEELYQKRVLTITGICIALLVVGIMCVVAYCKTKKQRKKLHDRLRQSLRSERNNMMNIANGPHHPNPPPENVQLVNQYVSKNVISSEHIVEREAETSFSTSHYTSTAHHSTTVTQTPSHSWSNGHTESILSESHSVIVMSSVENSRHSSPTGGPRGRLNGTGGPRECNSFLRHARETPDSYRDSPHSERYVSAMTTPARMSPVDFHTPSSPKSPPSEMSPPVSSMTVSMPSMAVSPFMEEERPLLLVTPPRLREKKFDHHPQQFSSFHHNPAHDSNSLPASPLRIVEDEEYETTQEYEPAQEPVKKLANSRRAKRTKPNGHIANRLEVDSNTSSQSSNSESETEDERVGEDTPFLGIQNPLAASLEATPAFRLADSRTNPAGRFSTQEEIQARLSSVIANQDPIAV
Neurogenic locus notch homolog protein 2 (Homo sapiens), sequence (Q04721 whole entry, looked up, canonical isoform): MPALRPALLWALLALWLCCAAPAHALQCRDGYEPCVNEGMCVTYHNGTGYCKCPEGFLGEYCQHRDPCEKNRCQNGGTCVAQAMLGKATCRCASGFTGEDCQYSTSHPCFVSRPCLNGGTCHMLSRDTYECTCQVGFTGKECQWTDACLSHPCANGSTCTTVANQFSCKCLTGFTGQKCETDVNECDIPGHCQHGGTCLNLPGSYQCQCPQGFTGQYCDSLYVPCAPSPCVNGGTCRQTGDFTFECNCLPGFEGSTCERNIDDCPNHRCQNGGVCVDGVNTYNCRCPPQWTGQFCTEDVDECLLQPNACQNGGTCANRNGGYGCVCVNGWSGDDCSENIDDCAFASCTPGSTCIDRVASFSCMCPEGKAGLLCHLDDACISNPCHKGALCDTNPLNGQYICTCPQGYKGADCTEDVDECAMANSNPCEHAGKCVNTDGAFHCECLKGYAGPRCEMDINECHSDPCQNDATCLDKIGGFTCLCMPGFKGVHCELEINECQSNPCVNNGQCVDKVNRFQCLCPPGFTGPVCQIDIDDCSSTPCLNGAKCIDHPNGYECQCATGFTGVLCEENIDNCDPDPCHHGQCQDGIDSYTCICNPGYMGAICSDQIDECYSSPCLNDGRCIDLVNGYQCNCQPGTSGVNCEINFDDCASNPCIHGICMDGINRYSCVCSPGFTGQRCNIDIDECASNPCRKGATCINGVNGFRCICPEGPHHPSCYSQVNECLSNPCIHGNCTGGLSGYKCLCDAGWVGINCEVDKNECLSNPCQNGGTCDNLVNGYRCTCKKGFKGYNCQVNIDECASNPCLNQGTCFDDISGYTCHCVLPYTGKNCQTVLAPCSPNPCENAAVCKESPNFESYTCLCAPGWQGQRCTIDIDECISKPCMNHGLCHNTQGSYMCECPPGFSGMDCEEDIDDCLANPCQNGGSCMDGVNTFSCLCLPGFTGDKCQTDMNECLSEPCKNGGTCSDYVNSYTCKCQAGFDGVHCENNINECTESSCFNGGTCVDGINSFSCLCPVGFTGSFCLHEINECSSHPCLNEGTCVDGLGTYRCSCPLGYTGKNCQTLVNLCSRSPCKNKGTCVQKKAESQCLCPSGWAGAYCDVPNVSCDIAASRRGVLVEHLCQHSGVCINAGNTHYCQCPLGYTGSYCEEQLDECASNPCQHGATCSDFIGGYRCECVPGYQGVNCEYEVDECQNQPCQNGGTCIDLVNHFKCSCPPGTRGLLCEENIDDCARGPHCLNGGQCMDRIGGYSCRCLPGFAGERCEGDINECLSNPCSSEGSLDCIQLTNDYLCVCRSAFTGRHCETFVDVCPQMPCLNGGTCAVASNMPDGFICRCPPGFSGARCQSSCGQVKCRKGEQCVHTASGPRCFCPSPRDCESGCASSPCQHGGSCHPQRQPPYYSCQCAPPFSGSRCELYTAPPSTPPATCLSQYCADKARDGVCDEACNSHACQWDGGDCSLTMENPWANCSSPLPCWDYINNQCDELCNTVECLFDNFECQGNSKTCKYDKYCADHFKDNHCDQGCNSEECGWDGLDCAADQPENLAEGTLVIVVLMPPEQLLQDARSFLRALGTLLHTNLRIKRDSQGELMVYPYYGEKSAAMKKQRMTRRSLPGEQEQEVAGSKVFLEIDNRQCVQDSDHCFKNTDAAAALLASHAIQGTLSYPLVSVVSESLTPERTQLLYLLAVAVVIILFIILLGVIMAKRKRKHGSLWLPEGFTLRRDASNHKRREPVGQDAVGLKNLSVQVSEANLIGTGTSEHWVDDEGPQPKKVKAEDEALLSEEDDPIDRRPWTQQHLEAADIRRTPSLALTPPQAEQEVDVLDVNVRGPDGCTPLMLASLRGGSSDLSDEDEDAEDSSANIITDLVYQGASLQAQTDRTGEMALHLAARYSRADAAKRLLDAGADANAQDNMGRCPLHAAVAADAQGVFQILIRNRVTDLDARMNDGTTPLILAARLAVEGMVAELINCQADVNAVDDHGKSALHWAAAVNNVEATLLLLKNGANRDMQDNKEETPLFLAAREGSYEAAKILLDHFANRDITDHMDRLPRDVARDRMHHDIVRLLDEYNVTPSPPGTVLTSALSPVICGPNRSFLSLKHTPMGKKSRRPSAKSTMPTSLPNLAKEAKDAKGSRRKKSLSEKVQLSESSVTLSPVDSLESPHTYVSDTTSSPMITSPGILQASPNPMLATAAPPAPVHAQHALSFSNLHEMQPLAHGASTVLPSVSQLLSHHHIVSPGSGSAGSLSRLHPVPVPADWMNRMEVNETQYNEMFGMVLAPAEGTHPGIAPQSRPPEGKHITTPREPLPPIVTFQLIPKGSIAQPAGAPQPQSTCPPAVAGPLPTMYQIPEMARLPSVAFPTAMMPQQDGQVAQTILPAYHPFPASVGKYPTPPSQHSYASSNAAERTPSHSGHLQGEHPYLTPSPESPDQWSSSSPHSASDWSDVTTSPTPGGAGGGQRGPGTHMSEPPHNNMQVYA

| SMILES | composite z-score [1] | composite z-score [2] | composite z-score [3] | composite z-score [4] | composite z-score [5] | composite z-score [6] | composite z-score [7] | z-score [8] | composite z-score [9] | composite z-score [10] |
| --- | --- | --- | --- | --- | --- | --- | --- | --- | --- | --- |
| CCOC(=O)[C@@H]1CCCCN1C(=O)C(=O)OC | 0.0188 | 0.188 | -0.0593 | 0.453 | 0.0842 | -0.0734 | 0.33 | 0.148 (inactive) | 0.115 | -0.342 |
| C=CC[C@@H](OC(=O)Nc1ccc(SC)cc1)c1ccc(O)c(F)c1 | 0.401 | 0.601 | -0.0729 | 0.165 | -0.131 | 1.7 | 1.21 | 6.7 (inactive) | -0.277 | -0.0645 |
| COc1cc2c(cc1O)C=[N+](Cc1sc3ccccc3c1Cl)CC2 | 0.172 | -0.0743 | -0.0999 | 0.1 | 1.06 | -0.102 | 1.48 | 0.432 (inactive) | -0.161 | 0.0178 |
| C=CCC(OC(C)=O)[C@@H]1[C@@H](N(Cc2ccc(-c3cccc(C(F)(F)F)c3)o2)C(=O)Cc2ccc(OC)cc2)c2cc(OCCCO)ccc2N1C(=O)c1ccc(-c2ccccc2)cc1 (stereo not given in full) | -0.124 | 0.004 | -0.0796 | 0.0554 | -0.57 | 0.168 | 0.0604 | -0.461 (inactive) | 0.214 | 0.382 |
| COCCOC(=O)N1C(=O)[C@@]2(c3cc(C#CCC(C(=O)OC)C(=O)OC)ccc31)[C@H](c1ccc(OCCO)cc1)N1[C@H](c3ccccc3)[C@H](c3ccccc3)OC(=O)[C@H]1[C@@H]2C(=O)N1CCc2cc(OC)c(OC)cc2C1 | 0.119 | 0.351 | -0.0985 | 0.953 | 1.21 | 1.54 | 1.25 | 0.913 (inactive) | 0.47 | -0.131 |
| CCOC(=O)C1=CC[C@@H](c2ccccc2)N(S(=O)(=O)c2ccc(C)cc2)[C@H]1c1ccccc1 | 0.322 | 0.13 | -0.0073 | 0.296 | 1.37 | 0.334 | 0.628 | -2.4 (inactive) | 0.77 | -0.265 |
| CCCC=C(CCC)[C@@H](NC(=O)C(C)(C)C)c1ccc(C(=O)OC)cc1 | 0.488 | -0.495 | 0.202 | 0.0431 | 1.45 | 0.992 | 0.883 | -4.15 (inactive) | 1.26 | -0.115 |
| CC(C)NC(=O)[C@@]1(c2ccc([N+](=O)[O-])cc2)CC(=O)N(C2CCCCC2)[C@@H]1c1ccc(CO)cc1 | -0.903 | 1.08 | 0.0584 | 0.817 | 0.261 | 1.69 | 1.35 | -0.629 (inactive) | -0.114 | -0.172 |
| CCCC=C(CCC)[C@@H](NP(=O)(c1ccccc1)c1ccccc1)c1ccc(-c2ccccc2)cc1 | 0.0517 | 0.887 | 0.112 | 0.704 | 1.57 | 1.19 | 1.14 | -2.1 (inactive) | 1.14 | 0.172 |
| COc1ccc(C#Cc2ccc3c(c2)[C@]2(C(=O)N3)[C@H](c3ccc(OCCO)cc3)N3[C@H](c4ccccc4)[C@H](c4ccccc4)OC(=O)[C@H]3[C@@H]2C(=O)NC[C@H](O)c2ccccc2)cc1 | -0.338 | 0.411 | -0.0276 | 0.422 | 1.16 | 1.55 | 1.13 | -0.164 (inactive) | 0.547 | -0.236 |
| [N-]=[N+]=Nc1ccccc1[C@@H]1OC(c2ccc(OCCCO)cc2)=N[C@]1(Cc1ccccc1)C(=O)O | -0.0974 | 0.396 | -0.0178 | 0.366 | 0.828 | 1.42 | 1.22 | 0.235 (inactive) | 1.39 | -0.126 |
| CC[C@@H]1C=C(C(=O)O)[C@H](c2ccccc2)N1S(=O)(=O)c1ccc(C)cc1 | 0.262 | 0.577 | 0.0663 | 0.829 | 1.53 | 1.19 | 1.38 | -1.24 (inactive) | 0.635 | -0.0296 |
| CCOC(=O)C[C@H]1[C@H](OC(=O)c2cc3ccccc3oc2=O)[C@@H](NC(=O)c2ccccc2)c2cc(OCCCO)ccc2N1C(=O)c1ccccc1 | -0.319 | 0.524 | -0.105 | 0.462 | 1.17 | 0.0287 | 0.819 | 1.57 (inactive) | 0.349 | -0.199 |
| COC(=O)C1(CC(C)C)C=C2C(=C(c3ccccc3)C(=O)C2C)CN1 (stereo not given) | 1.92 | 0.442 | 0.669 | 0.746 | 1.1 | 1.02 | 0.78 | 1.19 (inactive) | 1.15 | 0.935 |
| C#CCN([C@@H](Cc1ccccc1)C(=O)OC)[C@@H](/C=C/C1CC1)[C@H](O)Cc1ccccc1 | 1.2 | 0.0218 | -0.114 | -0.181 | -0.875 | -0.445 | -0.351 | -4.13 (inactive) | -0.283 | -0.169 |
| NCCCCCNC(=O)[C@@H]1C[C@@H]2C(=O)N[C@@H](CCCCN)C(=O)N2[C@@H]1c1ccc(O)cc1 | 0.266 | 0.726 | -0.0213 | 0.491 | 1.39 | 2.02 | 1.29 | 1.08 (inactive) | 0.865 | 0.23 |
| COC(=O)[C@@]1(Cc2ccccc2)[C@H]2c3cc(C(=O)N(C)C)n(Cc4ccc(C)o4)c3C[C@H]2CN1C(=O)c1ccccc1 | 1.97 | 0.6 | 0.632 | 0.685 | 1.36 | 1.47 | 1.15 | 0.495 (inactive) | 1.91 | 0.414 |
| COc1ccc(C#Cc2ccc3c(c2)[C@]2(C(=O)N3)[C@H](c3ccc(O)cc3)N3[C@H](c4ccccc4)[C@H](c4ccccc4)OC(=O)[C@H]3[C@@H]2C(=O)Nc2nc3ccccc3s2)cc1 | -0.552 | -0.133 | -0.0242 | 0.534 | 1.6 | 1.69 | 1.36 | 1.33 (inactive) | 1.01 | 0.113 |
| C=C(/C(=C/C[C@H](OC(=O)c1ccncc1)c1ccc(CO)o1)c1cnc2ccccc2c1)C(C)C | -0.418 | 0.0906 | -0.0325 | 1.21 | 1.44 | 0.519 | 1.17 | 0.368 (inactive) | 0.106 | 0.0373 |
| CC(C)C(CO)N1C(=O)[C@@H]2C3C(=O)OCCC/C=C\[C@H]3OC23C=CCN(Cn2nnc4ccccc42)C(=O)[C@@H]13 (stereo not given in full) | 0.314 | -0.665 | -0.148 | -0.323 | -0.72 | 1.88 | 0.476 | 0.0182 (inactive) | 0.013 | -0.306 |
| COc1ccccc1CN1C(=O)c2ccccc2[C@](Cc2ccccc2I)(C(=O)O)[C@@H]1c1ccc(CO)cc1 | -0.689 | 0.387 | 0.0043 | 1.01 | 1.51 | 1.36 | 1.27 | -1.49 (inactive) | -0.262 | 0.305 |
